Assay outcomes as filed in PubChem.
KB-V1 cytotox = kills drug-selected multidrug resistant KB-V1 cells | 400,000 compounds, 3.4% hits | Potency, µM (titrated, usually from 46.1 µM), usual class: cytotoxic | KB-V1 MDR cells viability, CellTiter-Glo, 72 h; note: % is set by controls: 0 for no effect and ±100 for the full control effect; nearly all actives have a fitted effect of over 60% in size
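Cells of the MDR subline KB-V1 are plated, dosed with compound at multiple concentrations, and incubated 72 h at 37 degrees C; CellTiter-Glo is then added and luminescence read after 10 min.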
ELG1 DNA repair = inhibitors of ELG1-dependent DNA repair in HEK293T cells; HEK293T ELG1-luciferase reporter, luminescence, 16 h; DNA damage induced by 5-fluorouridine; Potency, µM (doses to about 46.1 µM), for inactives: at the highest dose activity change, negative = inhibition, hits mostly inhibitors; 330,000 compounds, 2.3% hits; note: % is set by controls: 0 for no effect and ±100 for the full control effect; nearly all actives have a fitted effect of over 55% in size
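Overnight (16 hr) co-exposure of 2,000 cells/well to 5-fluorouridine and compound at 37 °C preceded detection. Luciferase was quantified via ONE-Glo luminescence; loss of signal denotes inhibition.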
MCF10A rereplic = induces DNA re-replication in MCF 10a normal breast cells. Potency, µM (doses to about 46.1 µM), inactives show at the highest dose activity, positive = re-replication, actives largely listed as activators. 350,000 compounds, 2.9% hits. MCF 10A DNA re-replication, Hoechst nuclear intensity, 48 h; note: % of control where 0% means no effect; nearly all actives have a fitted effect of over 50% in size
KB-3-1 tox = KB-3-1 parental cell cytotoxicity | KB-3-1 viability, CellTiter-Glo ATP luminescence, 72 h | Potency, µM (titrated, usually from 46.1 µM), hits mostly cytotoxic | 400,000 compounds, 1.4% hits; note: % is set by controls: 0 for no effect and ±100 for the full control effect; nearly all actives have a fitted effect of over 60% in size
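Cytotoxicity in the drug-sensitive parental line KB-3-1 was scored as loss of CellTiter-Glo luminescence following 72 h incubation with compound. Values come from curve fitting of normalized concentration-response data.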
SW480 rerep = inducers of DNA re-replication in SW480 colon cancer cells; SW480 DNA re-replication, Hoechst DNA content imaging, 48 h; Potency, µM (titrated, usually from 46.1 µM), inactives show at the highest dose re-replication activation, most hits filed as activators; 340,000 compounds, 1.8% hits; AID 624297; note: % of control where 0% means no effect; nearly all actives have a fitted effect of over 55% in size
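Per well, 250 cells were exposed to pinned compound for 48 hr. Nuclear DNA was visualised with Hoechst (40 min, 37 C) and total object intensity recorded by fluorescence scanning.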
* hit, by the source's call. Compounds with a hit are over-represented: about 8.1% of the library has one in this group of screens. Calls come from the whole dose curve; as a rule, active = well fitted curve in the direction sought with a large enough effect; inconclusive = small, poorly fitted or top-dose-only effect, or another doubt; inactive = no such curve, though single readings can be large; an effect the other way counts as inactive or inconclusive. Potency is the fitted concentration of half-maximal effect.

Cc1cc(C)nc(N/C(=N\S(=O)(=O)Cc2ccccc2)Nc2ccccc2Br)n1 was read as KB-V1 cytotox inconclusive, ELG1 DNA repair inconclusive, MCF10A rereplic 4.11µM*, KB-3-1 tox inactive and SW480 rerep inconclusive.
Cc1cccc(C(=O)Nc2cccc(C(=O)N/N=C/c3ccc4c(c3)OCO4)c2)c1 was read as KB-V1 cytotox inactive, ELG1 DNA repair 25.9%, MCF10A rereplic 13µM*, KB-3-1 tox 13µM* and SW480 rerep 23.1µM*.
Screening CC(=O)c1sc(N/N=C/c2cccc(O)c2)nc1C returned KB-V1 cytotox inactive, ELG1 DNA repair inconclusive, MCF10A rereplic 11.9%, KB-3-1 tox inactive and SW480 rerep -9.2%.
`COc1ccc2nc3n(c(=O)c2c1)-c1cc2ccccc2cc1C(=O)NC3Cc1ccccc1` (stereo not given) gave KB-V1 cytotox inconclusive and KB-3-1 tox 11.6µM*.
`O=C1CCC(c2ccccc2)=NN1` gave KB-V1 cytotox inactive, ELG1 DNA repair inconclusive, MCF10A rereplic -1.0%, KB-3-1 tox inactive and SW480 rerep -8.5%.
Screening OCCOCCn1c(CCNc2nc(-c3ccc(F)cc3)cs2)nc2cc(C(F)(F)F)ccc21 returned KB-V1 cytotox inactive, MCF10A rereplic inconclusive, KB-3-1 tox inactive and SW480 rerep 3.5%.
Screening COc1ccc(CN(C)c2ncnc3sccc23)c(OC)c1OC returned KB-V1 cytotox 4.61µM*, ELG1 DNA repair 9.2µM*, MCF10A rereplic inconclusive, KB-3-1 tox 8.2µM* and SW480 rerep inconclusive.
CCCC(=O)Nc1ccc2c(c1)c1ccccc1n2CC was read as KB-V1 cytotox inconclusive, ELG1 DNA repair -25.8%, MCF10A rereplic 20.6µM*, KB-3-1 tox inconclusive and SW480 rerep inconclusive.
Screening Cc1cc[n+](CC(=O)Nc2cc(C(F)(F)F)ccc2Cl)cc1 returned KB-V1 cytotox inactive, ELG1 DNA repair 0.4%, MCF10A rereplic 23.1µM*, KB-3-1 tox inactive and SW480 rerep -1.7%.
For Cc1ccc(C)c(S(=O)(=O)N2CCCOC2CNC(=O)C(=O)NCCc2ccccc2)c1 (stereo not given) the results were KB-V1 cytotox inconclusive, ELG1 DNA repair -9.7%, MCF10A rereplic inconclusive, KB-3-1 tox inactive and SW480 rerep inconclusive.
CC(=O)N/N=C/c1ccc([N+](=O)[O-])o1 was read as MCF10A rereplic inconclusive and SW480 rerep 9.9%.
CC1=CC(C)(C)NC(=O)N1c1ccc(C)cc1 was read as KB-V1 cytotox inactive, ELG1 DNA repair -3.4%, MCF10A rereplic -2.9%, KB-3-1 tox inactive and SW480 rerep -3.1%.
`CC(/C=C/c1ccccc1)=N\Nc1nc(C)cc(C)n1` gave KB-V1 cytotox inconclusive, ELG1 DNA repair inconclusive, MCF10A rereplic -40.1%, KB-3-1 tox inactive and SW480 rerep inconclusive.
`CCN(CC)c1nc2c(c(=O)[nH]c(=O)n2C)n1Cc1ccccc1Cl` gave KB-V1 cytotox inconclusive, ELG1 DNA repair -3.5%, MCF10A rereplic -0.5%, KB-3-1 tox inactive and SW480 rerep -17.7%.
For O=C(CN1CCCCCCC1)NC(=O)NC1CCCCC1 the results were KB-V1 cytotox inconclusive, ELG1 DNA repair inconclusive, MCF10A rereplic 16.4µM*, KB-3-1 tox inconclusive and SW480 rerep -2.5%.
CC1(c2nc3ccccc3[nH]2)CCC(=O)N1C1CC1 (stereo not given) was read as KB-V1 cytotox inactive and KB-3-1 tox inactive.
For O=C(CN1CCN(c2ccc(F)cc2)CC1)N1CCC(Cc2ccccc2)CC1 the results were KB-V1 cytotox inconclusive, ELG1 DNA repair -13.0%, MCF10A rereplic 8.2µM*, KB-3-1 tox inactive and SW480 rerep 8.2µM*.
COc1ccc(-n2nc3c(c2NC(=O)c2ccccc2)CS(=O)(=O)C3)cc1 was read as KB-V1 cytotox inactive and KB-3-1 tox inactive.
Screening Cc1cccc(C(=O)/C=C2/c3ccccc3CC(C)(C)N2C)c1 returned KB-V1 cytotox 18.4µM*, ELG1 DNA repair -12.1%, MCF10A rereplic 19.3%, KB-3-1 tox inactive and SW480 rerep -2.9%.
`COC(=O)c1cn(C(=O)c2ccccc2F)nc1N` gave KB-V1 cytotox inconclusive, ELG1 DNA repair 14.4%, MCF10A rereplic 0.3%, KB-3-1 tox inactive and SW480 rerep -7.3%.
For CC(C)C(NC(=O)c1ccccc1)C(=O)NC1=NCCS1 (stereo not given) the results were KB-V1 cytotox inactive, ELG1 DNA repair 3.2%, MCF10A rereplic inconclusive, KB-3-1 tox inactive and SW480 rerep 7.8%.
CCOc1ccc(N(CC)C(=O)CCNC(=O)Cn2ccc3ccccc3c2=O)cc1 was read as KB-V1 cytotox 23.1µM*, ELG1 DNA repair -4.4%, MCF10A rereplic 0.0%, KB-3-1 tox inactive and SW480 rerep -1.2%.
`COc1ccccc1C(OC(=O)c1ccco1)C(=O)NC(C)(C)C` (stereo not given) gave KB-V1 cytotox inactive, ELG1 DNA repair 23.7%, MCF10A rereplic 0.8%, KB-3-1 tox inactive and SW480 rerep 3.0%.
For C#CCOc1c(Br)cc(/C=N/O)cc1OCC the results were KB-V1 cytotox inconclusive, ELG1 DNA repair inconclusive, MCF10A rereplic inconclusive, KB-3-1 tox inconclusive and SW480 rerep -0.7%.
Screening CCOC(=O)N1CCN(CCC(=O)c2ccc(OC)cc2)CC1 returned KB-V1 cytotox inactive, ELG1 DNA repair 23.2%, MCF10A rereplic 14.6µM*, KB-3-1 tox inactive and SW480 rerep inconclusive.
CC(=O)c1ccc(NC(=O)CSc2nc3[nH]c(=O)cc(O)c3s2)cc1 was read as KB-V1 cytotox inactive, MCF10A rereplic 12.4%, KB-3-1 tox inactive and SW480 rerep -2.0%.
Screening O=C(Nc1ccc(-n2nncc2-c2ccco2)cc1)c1cc2ccccc2oc1=O returned KB-V1 cytotox inactive, ELG1 DNA repair inconclusive, MCF10A rereplic inconclusive, KB-3-1 tox inactive and SW480 rerep 15.7%.
`O=C(CCn1c2c(c3ccccc31)CCCC2)NNC(=O)c1ccccc1[N+](=O)[O-]` gave KB-V1 cytotox inactive, ELG1 DNA repair -19.6%, MCF10A rereplic -2.5%, KB-3-1 tox inactive and SW480 rerep -4.2%.
COc1ccc(C=C2C=C(C(C)(C)C)C(=O)C(C(C)(C)C)=C2)cc1OC was read as KB-V1 cytotox inconclusive, ELG1 DNA repair inconclusive, MCF10A rereplic 20.6µM*, KB-3-1 tox inconclusive and SW480 rerep inconclusive.
Cc1cc(NC(=O)c2ccc(Br)o2)ccc1NC(=O)c1ccco1 was read as KB-V1 cytotox 10.3µM*, ELG1 DNA repair inconclusive, MCF10A rereplic -3.0%, KB-3-1 tox inconclusive and SW480 rerep -3.1%.
